# Screening data (PubChem)
# AmpC no deterg = qHTS Inhibitors of AmpC Beta-Lactamase (assay without detergent); P00811; AID 485341, 2010; Potency, µM (series often up to 57.1 µM), inactives show at the highest dose activity change, negative = inhibition, most hits filed as inhibitors; 330,000 compounds, 0.52% hits; AmpC nitrocefin hydrolysis, absorbance 480 nm, 0.0001% Triton;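 also: potency is read from the fitted curve at half-maximal effect; plate controls were no compound for no effect and no enzyme for full effect; nearly all actives have a fitted effect of over 20% in size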
# Target sequence (P00811 whole entry, looked up): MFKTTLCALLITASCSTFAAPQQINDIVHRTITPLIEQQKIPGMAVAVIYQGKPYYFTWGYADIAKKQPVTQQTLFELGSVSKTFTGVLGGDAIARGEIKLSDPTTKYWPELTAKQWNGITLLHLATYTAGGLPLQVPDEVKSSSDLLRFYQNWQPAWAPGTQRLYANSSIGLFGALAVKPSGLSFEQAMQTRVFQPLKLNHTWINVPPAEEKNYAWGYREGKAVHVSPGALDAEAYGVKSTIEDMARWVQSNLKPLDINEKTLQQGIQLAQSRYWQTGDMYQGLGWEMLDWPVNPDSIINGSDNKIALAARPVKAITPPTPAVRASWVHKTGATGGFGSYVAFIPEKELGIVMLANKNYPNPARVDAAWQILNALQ
#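 20 mM phosphate pH 7.0 + 0.01% (detergent screen) or 0.0001% Triton X-100; 5.3 nM AmpC reagent; cpd preinc 15 min RT; nitrocefin (800 uM stock) to start; A480 q20 s × 4 min; Activity was normalised to no-enzyme and no-compound control wells.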
# HCMV inh = qHTS Assay for inhibitors of the human cytomegalovirus (HCMV); 410,000 compounds, 4.5% hits; activity change, negative = inhibition, % at 57.5 µM; HFF cells, HCMV-luciferase reporter, 72 h; stronger effect = lower value; in the data active = activity change below about -60%; inconclusive = no clear call, values can overlap the other calls; inactive = above about -39%
#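 Luciferase read-out from HCMV-luciferase-infected HFFs (MOI 1 PFU/cell) 72 h post infection at 37C; compounds added after 16 h cell attachment; activity normalized between buffer-only basal and Salinomycin (10uM) inhibitor controls.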
# FMDV antiviral = High Throughput Screening for Foot and Mouth Disease Virus Antivirals; FMDV antiviral cell-based qHTS; Potency, µM (top dose mostly 57.9 µM), for inactives: top-dose activity change, negative = inhibition, usual class: inhibitors; 410,000 compounds, 1.2% hits; calls by dose curve; tested in HEK293T cells; also: read-out not given here; potency is read from the fitted curve at half-maximal effect; nearly all actives have a fitted effect of over 45% in size
# HCV inhibitor = qHTS Assay for Inhibitors of Hepatitis C Virus (HCV). Potency, µM (series often up to 41.8 µM), for inactives: at the top dose activity change, negative = inhibition, usual class: inhibitors. 340,000 compounds, 3.4% hits. Huh7.5.1 HCVcc-Cre infection, luciferase reporter, 44 h. AID 651820, 2012; also: potency is read from the fitted curve at half-maximal effect
#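 A cell-based infection assay in which seeded cells (1,000 per well) receive test compound after 4 h, are inoculated with HCVcc-Cre at approximately 0.5 moi, and are incubated 44 h before luminescence detection.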
# AmpC detergent = qHTS Inhibitors of AmpC Beta-Lactamase (assay with detergent); P00811; AmpC hydrolysis of nitrocefin, absorbance 480 nm, 0.01% Triton; Potency, µM (series often up to 114 µM), for the others: at the highest dose activity change, negative = inhibition, actives largely listed as inhibitors; 370,000 compounds, 0.041% hits; AID 485294, 2010;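 also: potency is read from the fitted curve at half-maximal effect; 0% = no-compound wells and -100% = no-enzyme wells; nearly all actives have a fitted effect of over 25% in size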
#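 20 mM phosphate pH 7.0 + 0.01% (detergent screen) or 0.0001% Triton X-100; 5.3 nM AmpC reagent; cpd preinc 15 min RT; nitrocefin (800 uM stock) to start; A480 q20 s × 4 min; Activity was normalised to no-enzyme and no-compound control wells.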
# The depositor's hits bear a star; u = inconclusive; x = no result shown; [ ] = remark or other dose. This is a sample that favours compounds with a hit; in the whole collection about 7.3% have one here. Unless noted, calls follow the shape of the dose curve; as a rule, active = well fitted curve in the direction sought with a large enough effect; inconclusive = small, poorly fitted or top-dose-only effect, or another doubt; inactive = no such curve, though single readings can be large; an effect the other way counts as inactive or inconclusive. Unless noted, % is scaled to controls: 0 for no effect and ±100 for the full control effect.
SMILES,AmpC no deterg,HCMV inh,FMDV antiviral,HCV inhibitor,AmpC detergent
CS(=O)(=O)Nc1cccc(-c2nc(N3CCOCC3)c3ccccc3n2)c1,x,x,-6.0%,x,x
COc1ccc2c(c1)C=C(CN1CCC(CO)(CCc3ccccc3)CC1)CO2,133.8%,-2.8,-24.9%,-11.3%,1.8%
COc1ccc(/C=C/c2nc3ccccc3n2Cc2ccccc2OC)cc1,-26.4%,-97.9*,-26.6%,u,-10.5%
CC(C)c1ccc(OCC(=O)NCCS(=O)(=O)N2CCN(c3ccc(F)cc3)CC2)cc1,x,58.7,0.0%,x,17.9%
Cc1cccc(-n2ccnc2SCC(=O)Nc2cc(C)on2)c1,-16.6%,29.8,-25.3%,0.6%,-10.9%
CC(=O)Nc1sc(N/N=C\c2ccccc2)nc1-c1cccs1,-35.0%,-4.2,40.6%,-2.4%,-14.4%
CCOC(=O)C1CCCN(C(=O)Cn2nc(C)n3nc(-c4ccccc4)cc3c2=O)C1 (stereo unspecified),132.7%,u,-13.2%,-20.0%,-1.2%
Cc1snc(SCc2cccc(Cl)c2)c1C#N,-30.5%,x,-8.9%,-2.7%,-1.1%
CCCc1nc2oc3c(NCCN(C)C)ncnc3c2c2c1CCCC2,140.9%,33.8,-13.4%,u,-12.7%
CC1(C(=O)NC2CCN(Cc3ccccc3)CC2)CCN1Cc1ccc2ccccc2c1 (stereo unspecified),x,-67.5*,u,x,x
O=C(NC1CC1)c1cc(-c2ccc(Br)cc2)nc2ccccc12,-19.7%,0.0,-21.6%,4.4%,5.1%
Cc1cc(C)cc(N2C(=O)NC(=O)/C(=C\c3cccn3-c3ccc(Cl)cc3)C2=O)c1,15.7%,-22.8,8.91µM*,20.8%,-12.6%
CCOC(=O)N1CCc2c(sc(NCc3ccc(N(C)C)cc3)c2C(=O)Nc2ccc(OC)cc2)C1,x,-65.4*,-4.4%,x,0.7%
Nc1c(C(=O)Nc2ccc(C(=O)O)cc2)sc2nc3c(cc12)CCCC3,x,26.8,15.8µM*,x,10.8%
CC1(C)OC1(C#N)c1ccccc1 (stereo unspecified),x,-11.0,-3.3%,3.4%,x
CCOC(=O)c1[nH]c2c(c1Cc1ccccc1OC)C(=O)CC(c1ccccc1)C2 (stereo unspecified),x,-12.5,2.5%,x,-5.4%
CCN(CC)c1ccc(C(=O)NNC(=O)c2cccn2C)cc1,-13.9%,26.1,13.3%,7.08µM*,u
COc1ccc(OC)c(/C=C2\NC(=O)NC2=O)c1,-10.2%,-81.0*,-18.8%,1.7%,u
N#Cc1c(-c2ccccc2)cc(-c2ccccc2)nc1SCC(=O)Nc1ccc(Cl)cc1,x,6.0,13.6%,x,1.6%
CCN(CC)c1ccc(NC(=O)c2ccc(NC(=O)C3CCCO3)cc2)c(C)c1 (stereo unspecified),-15.4%,u,-21.4%,-28.2%,3.8%
CCc1sc(C(=O)NCCc2ccc(S(N)(=O)=O)cc2)cc1Br,-21.7%,-67.6*,-18.3%,-11.1%,0.7%
O=C(N/N=C/c1cc([N+](=O)[O-])ccc1O)c1cccc2cc[nH]c12,u,-80.3*,-33.5%,u,10.1%
CC1CCN(C(=O)Cn2c(-c3cccs3)cc3cc(Cl)ccc32)CC1,x,-22.5,-10.9%,x,17.5%
Cc1cc(C)c2[nH]c(C)c(CN3CCCCCC3)c(=O)c2c1,0.8%,-31.0,3.8%,u,4.8%
CCCS(=O)(=O)c1cnc(C2COc3ccccc3O2)nc1N (stereo unspecified),-9.3%,-88.0*,35.5µM*,4.6%,5.2%
SMILES,AmpC no deterg,HCMV inh,FMDV antiviral,HCV inhibitor,AmpC detergent
CCSC1(SCC)N=C(N)C2(C#N)C(c3ccc(OC)c(OC)c3OC)C12C#N (stereo unspecified),-0.5%,3.2,25.1µM*,8.91µM*,-8.1%
CC[C@@H]1CCC[C@@H](O)[C@@H](C)C(=O)O[C@H](C)[C@@H](C)C/C=C(C)/C(OC)=C\C(=O)N(C)C([C@@H](C)CC)C(=O)N(C)[C@@H](C(C)C)C(=O)N(C)[C@@H](COC)C(=O)N2CCC[C@H]2C(=O)N(C)[C@@H](C(C)C)C(=O)N2CCC[C@H]2C(=O)O1 (stereo partly specified),x,-101.9*,u,x,x
Cc1onc(-c2c(Cl)cccc2Cl)c1C(=O)ONC(=O)c1cc(C(F)(F)F)cc(C(F)(F)F)c1,19.3%,-98.7*,u,-8.3%,1.3%
Nc1c(C(=O)Nc2ccc(Cl)c(C(=O)O)c2)sc2nc3c(cc12)CCCC3,-45.9%,-6.1,-0.3%,2.9%,-11.8%
CCNC(=O)COc1ccc(C=O)cc1OC,-9.7%,-86.3*,2.1%,2.7%,0.4%
Cc1sc2ncnc(NCCN3CCOCC3)c2c1C,-21.6%,-76.3*,u,11.2µM*,-5.8%
COc1ccc2cc3c(N)nn(C(=O)c4ccc(Cl)c([N+](=O)[O-])c4)c3nc2c1,-4.2%,-90.9*,-1.7%,-4.6%,u
O=C(NC1CCCCC1)c1ccc(S(=O)(=O)NCc2ccco2)cc1,-27.1%,89.2,26.2%,12.1%,-10.1%
Cc1ccc(NC(=O)c2cnccn2)c(OC(F)F)c1,-8.6%,-14.0,20.2%,12.6µM*,-0.3%
COc1ccc(C(=O)N2CC(=O)Nc3ccc(F)cc3C2c2ccc(F)cc2)c(OC)c1 (stereo unspecified),x,3.1,-22.7%,x,6.9%
Cc1ccc(C)c(-n2c(-c3ccc(Br)cc3)csc2=NC(=O)c2ccccc2F)c1,-16.1%,-26.6,-22.5%,3.16µM*,-4.4%
Cc1cc(C)c(/C([O-])=C(/C(=S)Nc2ccc(SC(F)F)cc2)[n+]2ccccc2)cc1C,-20.7%,u,-0.5%,u,-10.7%
N#CC1(NC(=O)CSc2nncn2-c2ccccc2F)CCCC1,-19.2%,-7.7,3.1%,7.3%,-7.5%
Clc1ccc(CSc2cnnc3ccccc23)cc1Cl,x,-31.6,16.0%,8.3%,x
CN=C1CC(SC)=C1c1ccc(C)cc1,-15.1%,-19.1,31.6µM*,11.5%,u
COc1cccc(NC(=O)CSc2nc3c([nH]c4ccccc43)c(=O)n2-c2cc(C)cc(C)c2)c1,x,-30.3,-16.9%,x,4.6%
Cc1cccc(C)c1NC(=O)CN(C)C(=O)c1cccc(S(=O)(=O)N2CCN(c3ccccc3)CC2)c1,107.3%,-7.7,-7.2%,x,1.0%
NC(=O)COc1ccc(Nc2nnc(-c3ccc(O)cc3)c3ccccc23)cc1,-6.9%,-10.0,-15.3%,-21.5%,-5.8%
O=CNc1ccc2c3c(cccc13)-c1ccccc1-2,x,34.2,52.6%,2.82µM*,x
Cc1ccc(Cl)cc1N1CCN(c2cccc[n+]2C)CC1,10.5%,-92.6*,-21.4%,0.6%,u
